Screening data (PubChem BioAssay)
Hits are enriched below; roughly 4% of the tested compounds scored in any of these assays.
Wnt bcat act = Wnt/beta-catenin pathway activation; Wnt/beta-catenin reporter cell assay, activator, plate reader; activation, % at 9.35 µM; 300,000 compounds, 1.2% hits; AID 743398; in the data active means activation above about 30%, passing the limit was not always enough; inconclusive means no clear call, values can overlap the other calls;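 further: 0% = neutral control wells and 100% = positive control wells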
esBAF inh = blocks esBAF chromatin remodeling in mouse ES cells; Bmi1-luciferase knock-in reporter, 24 h; 100% = twice the neutral-well signal; reporter increase, % at 12.5 µM; AID 602393; 350,000 compounds, 2% hits; in the data active means activation above about 40%; inconclusive means no clear call, values can overlap the other calls;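 further: 0% = median of the plate's neutral control wells and 100% = double that signal; a rise in the Bmi1 reporter signal indicates esBAF inhibition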
MITF TRPM1 inh = reduces MITF-dependent TRPM1 promoter luciferase signal; SK-MEL-5 TRPM1 promoter luciferase, 24 h; inhibition, % at 12.5 µM; 330,000 compounds, 0.83% hits; AID 488899;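 active means mean inhibition across replicates of 60% or more, whatever share of single replicates reaches that level; inconclusive means some that reach 60%, reason not given; inactive means mean inhibition across replicates below 60%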
MITF TRPM1 HTS = increases MITF-driven TRPM1 promoter luciferase signal. SK-MEL-5 TRPM1-promoter luciferase, 24 h; % of positive control, neutral wells = 0. activation, % at 12.5 µM. 300,000 compounds, 0.75% hits. AID 588334;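 active means mean activation of at least 80% with every replicate also reaching 80%; inconclusive means mean reaches 80% but some replicate falls short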;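 further: 0% = neutral control wells and 100% = parthenolide positive control wells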
LMP1 NFkB inh = Epstein-Barr LMP1 NF-kappaB reporter inhibition; LMP1-induced NF-kappaB luciferase reporter cells, luminescence; inhibition, % at 12.5 µM; 350,000 compounds, 0.69% hits; AID 504558; in the data active means inhibition above about 41%; inconclusive means no clear call, values can overlap the other calls;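 further: 0% = neutral control wells and 100% = reference inhibitor control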
Statin myotox sup = protects C2C12 myotubes from simvastatin toxicity; 330,000 compounds, 0.78% hits; AID 602340; ATP luminescence, 48 h; scaled: DMSO 0, geranylgeraniol control 100; rescue of ATP level, % at 7.49 µM;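 active means mean ATP rescue above about 67%, or every replicate alone reaching that limit, limit read from the data, passing the limit was not always enough; inconclusive means no clear call, values can overlap the other calls; inactive means mean under the limit and some replicate under it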;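 further: myotubes were challenged with 10 µM simvastatin during compound exposure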
* marks the source's active call; other numbers are inactive results; ? = inconclusive; · = no result shown.

SMILES	Wnt bcat act	esBAF inh	MITF TRPM1 inh	MITF TRPM1 HTS	LMP1 NFkB inh	Statin myotox sup
CN(C)C(=O)c1ccc(-c2cc3onc(-c4ccccc4)c3c(=O)n2C)cc1	41*	55*	-64	69	-2	-6
Cc1ccc(S(=O)(=O)N(C)C[C@H]2Oc3c(NC(=O)Nc4ccc(C(F)(F)F)cc4)cccc3C(=O)N([C@H](C)CO)C[C@H]2C)cc1	·	11	·	·	·	6
COc1ccc(C(=O)CCNc2cccc(Cl)c2)cc1	69*	·	-70	74	-27	·
Cc1cc(C)n(-c2ccc(C(=O)NC3=NCCS3)cc2)n1	27	35	-55	·	-7	-6
Cc1cc(C)cc(N(C(=O)c2snc(C(N)=O)c2N)C(C(=O)NCC2CCCO2)c2cccs2)c1 (stereo unspecified)	3	·	13	-13	-9	·
O=C(NNC(=O)c1cc2ccccc2cc1O)NC1CCCCC1	-1	18	-4	4	-5	0
CC(=O)c1c(C)nc(Nc2nc3ccccc3s2)nc1C	38*	·	·	·	·	·
O=C(COC(=O)C1CCCCC1)NCc1ccc(Cl)cc1	-3	0	3	1	7	-1
CC(C)Cc1ccc(-c2cc3nc(NCCCn4ccnc4)ccn3n2)cc1	-3	61*	·	·	·	8
C[C@@H]1CN([C@H](C)CO)C(=O)c2cc(NC(=O)CCCN(C)C)ccc2O[C@@H]1CN(C)Cc1ccc(Oc2ccccc2)cc1	·	-3	·	·	·	-26
O=C(NN1C(=O)C2C3c4ccccc4C(c4ccccc43)C2C1=O)C1CC1 (stereo unspecified)	51*	·	4	-5	-56	·
O=C(NCCOc1ccccc1F)c1ccc2c(=O)n3c(nc2c1)CCC3	46*	6	-44	44	-15	6
CCc1ccccc1NC(=O)CN(C)C(=O)CSc1nn(-c2ccc(F)cc2)c(=S)s1	-2	·	-14	15	-33	·
Cc1ccc(S(=O)(=O)/N=C/c2ccco2)cc1	1	0	12	-11	-2	8
COc1ccc(NC(=O)Nc2cccc3c2O[C@@H](CN(C)Cc2ccc(-c4ccccc4)cc2)[C@@H](C)CN([C@@H](C)CO)C3=O)cc1	·	-1	·	·	·	·
C(=C/c1nccc2c1[nH]c1ccccc12)/c1ccc2c(c1)OCO2	9	76*	-25	21	-35	·
C[C@@H]1CN([C@@H](C)CO)S(=O)(=O)c2ccc(C#CC3(O)CCCC3)cc2O[C@@H]1CN(C)C(=O)c1ccccc1	·	4	·	·	·	8
Cc1cccc(-c2noc(-c3csc([C@@H]4C[C@H](O)[C@@H](CO)O4)n3)n2)c1	46*	-13	·	·	·	6
COC(=O)c1c(C)[nH]c(C(=O)C(C)OC(=O)C2CC(=O)N(c3ccc(C)cc3)C2)c1C (stereo unspecified)	-1	4	16	-13	10	7
O=C(Oc1ccc2c(c1)C(=O)c1ccccc1CO2)c1ccccc1	11	16	-11	14	-3	107*
Cc1cc(C(=O)Cn2nc(C(=O)O)c3ccccc3c2=O)c(C)n1-c1ccc(F)cc1	2	48*	-25	22	-3	-11
C1CCc2nnc(C3CC3)n2CC1	20	·	-2	2	8	·
Nc1ccc(OCc2ccccc2)cc1[N+](=O)[O-]	14	44*	-14	16	-10	4
C[C@H](CO)N1C[C@H](C)[C@@H](CN(C)C(=O)Nc2ccc(C(F)(F)F)cc2)Oc2ccc(NS(=O)(=O)c3cn(C)cn3)cc2CC1=O	·	-8	·	·	·	-19
Clc1ccccc1Nc1nc(-c2cccnc2)cs1	55*	29	-64	66	-48	-45
SMILES	Wnt bcat act	esBAF inh	MITF TRPM1 inh	MITF TRPM1 HTS	LMP1 NFkB inh	Statin myotox sup
Cc1ccc(CC(=O)Nc2cccnc2)cc1	3	·	3	-3	-5	·
C[C@@H]1CN([C@H](C)CO)C(=O)CCCn2cc(nn2)CO[C@H]1CN(C)C(=O)Nc1cccc(C(F)(F)F)c1	0	3	·	·	-1	-1
CCc1nnc(NC(=O)CCNC(=O)c2ccco2)s1	-2	-11	-3	1	-5	11
CC(=O)n1cc([C@H]2C=C(C(=O)N3CCN(Cc4ccccc4)CC3)O[C@@H](OCCCCO)C2)c2ccccc21	·	·	10	-13	2	·
COc1ccc(NC(=O)c2nc(S(=O)(=O)Cc3cccc(C)c3)ncc2Cl)c(OC)c1	0	-1	43	-39	11	31
Cn1c(SCc2cc([N+](=O)[O-])cc3c2OCOC3)nnc1-c1ccccn1	-3	·	4	3	3	·
COc1ccc(/C=N/NC(=O)c2ccncc2)cc1OC	0	-2	-1	2	-16	-6
COc1ccc(NCc2nc3ccccc3n2C)cc1	1	18	-57	·	-35	11
O=C(Nc1ccc2ccccc2c1)c1ccc(Br)o1	28	36	-20	21	-26	4
C/C(=N\NC(N)=S)c1cc(-c2ccccc2)c(-c2ccccc2)s1	-5	-7	-4	·	-8	108*
CC(C)(C)C(=O)Nc1cc2nn(-c3ccccc3)nc2cc1Cl	·	-78	85*	-84	75*	0
Cc1nn(Cc2ccc(F)cc2)c(C)c1NC(=O)c1cc(-c2ccc3c(c2)OCO3)on1	·	3	8	-1	17	30
Cc1ccc(NC(=O)c2sc(N)nc2C)cc1	7	50*	-53	51	4	6
OC[C@@H](O)[C@@H](O)[C@H](O)[C@H](O)CO	-3	1	-3	0	47*	2
C[C@H](CO)N1C[C@H](C)[C@@H](CN(C)C(=O)Nc2ccccc2)Oc2ccc(N(C)C)cc2CC1=O	·	-1	·	·	·	-26
C/C(=N\NC(=O)c1ccc(Cl)c(Cl)c1)c1ccccn1	-4	-65	65*	-64	73*	5
CCC(C)(C)c1ccc2c(c1)C(=O)c1ccccc1C2=O	39*	6	-32	41	-15	1
COc1ccc(-c2sc3ccccc3c2-c2ccc(OCCN(C)C)cc2)cc1	-29	-40	76*	-74	-14	-30
C[n+]1ccn(CC(=O)c2cccs2)c1	-1	-5	-3	2	5	2
O=C(c1cccc([N+](=O)[O-])c1)N1CCCN(C(=O)c2cccc([N+](=O)[O-])c2)CC1	·	-4	4	-1	2	-5
CC(=NNC(=S)N1CCN(c2ccccn2)CC1)c1ccccn1	15	·	-7	·	0	·
CC(C)C1COC(c2cccc3ccccc23)=N1 (stereo unspecified)	39*	55*	-69	74	-22	0
CC(=O)c1ccc(OCC(=O)Nc2cccc(S(=O)(=O)N3CCCC3)c2)cc1	1	1	7	-5	7	-8
COc1ccc(C2Nc3ccccc3C(=O)N2c2ccc(C)cc2)cc1Cn1nnc2ccccc21 (stereo unspecified)	14	13	-88	98*	-12	-10
NC(=O)[C@H]1CC2(CC(c3cccc(NC(=O)CC(c4ccccc4)c4ccccc4)c3)=NO2)CN1C(=O)C(c1ccccc1)c1ccccc1 (stereo partly specified)	-5	-2	32	-31	3	-11
Cc1cccc(NC(=O)c2cc(Cl)nc3ccccc23)c1	-2	-3	1	0	5	93*
N/C(=N\OC(=O)c1ccccc1Cl)c1ccc(Cl)cc1	·	·	-42	45	-61	·
O=C(Nc1ccc2c(c1)[C@@H]1C[C@@H](CC(=O)N3CCOCC3)O[C@H](CO)[C@@H]1O2)NC1CCCCC1	·	0	·	·	·	-5
O=C(Nc1cccc(O)c1)c1cc(-c2ccco2)on1	·	73*	-68	75	-29	35
